Only some compounds are listed: those with a hit (about 6.5% of all), similar ones and a draw of the others.
Lassa entry inh: blocks Lassa virus binding to or entry into cells | Lassa virus pseudotype entry inhibition, cell reporter | actives 1.2% (n = 300,000) | AID 540256 | Potency, µM (series often up to 37.9 µM), hits mostly inhibitors; calls by dose curve; tested in HEK293 cells; note: nearly all actives have a fitted effect of over 50% in size
Marburg entry inh: blocks Marburg virus binding to or entry into cells; Marburg virus pseudotyped entry inhibition, cell reporter; Potency, µM (titrated, usually from 37.8 µM), usual class: inhibitors; actives 1.8% (n = 300,000); AID 540276; calls by dose curve; tested in HEK293 cells
HCMV inh: inhibitors of human cytomegalovirus; HFF cells, HCMV-luciferase reporter, 72 h; hits give low values; activity change, negative = inhibition, % at 57.5 µM; actives 4.5% (n = 410,000); AID 1259415; in the data active = activity change below about -60%; inconclusive = no clear call, values can overlap the other calls; inactive = above about -39%
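Cell-based, HFFs, 1000 cells/well, 16 h 37C; cpds in DMSO + HCMV-luc, MOI 1 PFU/cell; 72 h 37C; OneGlo luminescence after 5 min RT; norm. to buffer vs Salinomycin 10uM.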
Vaccinia mCherry: inhibitors of vaccinia virus infection (mCherry reporter signal); Vaccinia virus mCherry reporter infection, fluorescence; Potency, µM (doses to about 36.5 µM), actives largely listed as inhibitors; actives 0.63% (n = 310,000); calls by dose curve; tested in A549 cells; note: nearly all actives have a fitted effect of over 35% in size
VACV Venus inh: vaccinia inhibition (Venus reporter); Vaccinia virus Venus reporter expression, fluorescence; actives 0.46% (n = 330,000); Potency, µM (series often up to 36.5 µM), usual class: inhibitors; calls by dose curve; tested in A549 cells; note: nearly all actives have a fitted effect of over 30% in size
FMDV antiviral: blocks foot and mouth disease virus; FMDV antiviral cell-based qHTS; Potency, µM (titrated, usually from 57.9 µM), actives largely listed as inhibitors; actives 1.2% (n = 410,000); AID 1159524; calls by dose curve; tested in HEK293T cells; note: read-out not given here; nearly all actives have a fitted effect of over 45% in size
A number is an active result; [ ] = another dose, or the depositor's remark.

For COc1cccc(CO[C@H]2C=C[C@@H](c3ccccc3)O[C@H]2CO)c1 the results were Marburg entry inh inactive.
CC1=Nc2cc(C(=O)NCCc3ccc(Cl)cc3)ccc2Sc2ccc(C)cc21 was read as Lassa entry inh inconclusive, Marburg entry inh 7.9µM, HCMV inh -65, Vaccinia mCherry inconclusive, VACV Venus inh inconclusive and FMDV antiviral inactive.
For OCCN1CCN(Cc2cc(Cl)c3cccnc3c2O)CC1 the results were Lassa entry inh inconclusive, Marburg entry inh inconclusive, HCMV inh inactive and FMDV antiviral inactive.
COc1ccc2nc(N3CCN(C(=O)C4COc5ccccc5O4)CC3)sc2c1 (stereo not drawn) was read as Lassa entry inh inactive, Marburg entry inh inconclusive, HCMV inh inactive, Vaccinia mCherry inactive, VACV Venus inh inactive and FMDV antiviral inactive.
Screening CN1CCCN(C(=O)CSc2nc3cccnc3n2C)CC1 returned HCMV inh inactive.
`Cc1ccc(NC(=O)ON=C2CCCC2)cc1` gave Lassa entry inh 1.4µM, Marburg entry inh 10µM, HCMV inh inactive, Vaccinia mCherry inactive, VACV Venus inh inactive and FMDV antiviral inactive.
For Cc1ccc[n+](CC(=O)c2ccc(-c3ccccc3)cc2)c1 the results were Lassa entry inh inactive, Marburg entry inh inactive, HCMV inh -68.4, Vaccinia mCherry inactive, VACV Venus inh inactive and FMDV antiviral inactive.
CC(=O)NC1(C(F)(F)F)NC(=O)N(CCc2ccccc2)C1=O (stereo not drawn) was read as HCMV inh inconclusive, Vaccinia mCherry inactive, VACV Venus inh inactive and FMDV antiviral inactive.
Screening CC(C)(O)C#Cc1ccc(CN2CCCC(CO)(Cc3cccc(Cl)c3)C2)cc1 (stereo not drawn) returned Lassa entry inh inconclusive, Marburg entry inh inconclusive, HCMV inh -82 and FMDV antiviral inactive.
`COc1ccccc1C(=O)Nc1ccc2c(c1)CCCN2C(=O)c1ccccc1` gave Lassa entry inh inconclusive, Marburg entry inh inconclusive, HCMV inh inconclusive, Vaccinia mCherry inactive, VACV Venus inh inactive and FMDV antiviral inactive.
`Cc1cccc(-c2cc(C(=O)N3CCCc4ccccc43)c3ccccc3n2)c1` gave Lassa entry inh inactive, Marburg entry inh inconclusive, HCMV inh inactive, Vaccinia mCherry inconclusive, VACV Venus inh inconclusive and FMDV antiviral inactive.
Screening CC1=C(C(=O)Nc2ccccc2)C(c2ccc(Cl)cc2)n2c(s/c(=C/c3cccc(OCC(=O)O)c3)c2=O)=N1 (stereo not drawn) returned Lassa entry inh inactive, Marburg entry inh inactive, HCMV inh -68, Vaccinia mCherry inactive, VACV Venus inh inactive and FMDV antiviral inactive.
`O=C(CCN1C(=O)C2C3CC(C(Br)C3Br)C2C1=O)OCC(=O)c1cccc([N+](=O)[O-])c1` (stereo not drawn) gave Lassa entry inh inactive, Marburg entry inh inactive, HCMV inh inactive, Vaccinia mCherry inactive, VACV Venus inh inactive and FMDV antiviral inactive.
COc1ccccc1NC(=O)N1CCC(c2nnc(SCC(N)=O)n2C)CC1 was read as Lassa entry inh inactive, Marburg entry inh inactive, HCMV inh inactive and FMDV antiviral inactive.
CCCOc1ccc(/C=C/C(=O)Nc2ccc([N+](=O)[O-])cc2C)cc1 was read as Lassa entry inh inactive, Marburg entry inh inactive, HCMV inh inactive, Vaccinia mCherry inactive, VACV Venus inh inactive and FMDV antiviral inactive.
Screening Cc1cc(C)c(C(=O)/C=C/c2cccc3ccccc23)c(=O)[nH]1 returned Lassa entry inh 6.3µM, Marburg entry inh inconclusive, HCMV inh -104, Vaccinia mCherry 5µM, VACV Venus inh 8.9µM and FMDV antiviral inconclusive.
For S=C1Cc2ccccc2N1 the results were HCMV inh -82.8 and FMDV antiviral 31.6µM.
O=C(/C=C/c1ccnc2ccccc12)c1cccs1 was read as Lassa entry inh inconclusive, Marburg entry inh 3.16µM, HCMV inh inactive, Vaccinia mCherry inactive, VACV Venus inh inactive and FMDV antiviral inactive.
For CCOC(=O)c1c2c(n(C)c1C)C(=O)C(=O)c1ccc(Br)cc1-2 the results were Lassa entry inh inconclusive, Marburg entry inh inconclusive, HCMV inh -97, Vaccinia mCherry inactive, VACV Venus inh inactive and FMDV antiviral 8.9µM.
`CCNC(=O)CN(c1ccc(Cl)cc1)S(=O)(=O)c1ccccc1` gave Lassa entry inh inconclusive, Marburg entry inh 1.2µM, HCMV inh inactive and FMDV antiviral inactive.
`COc1cc(OC)cc(-c2cc3nc(C)c(CCC(=O)Nc4ccccc4OC)c(C)n3n2)c1` gave Lassa entry inh inconclusive, Marburg entry inh inconclusive, HCMV inh -62, Vaccinia mCherry inactive, VACV Venus inh inactive and FMDV antiviral inconclusive.
`CN(CC(=O)Nc1ccccc1Cl)C(=O)CCc1nc2ccccc2c(=O)[nH]1` gave Lassa entry inh inactive, Marburg entry inh inactive, HCMV inh inactive, Vaccinia mCherry inactive, VACV Venus inh inactive and FMDV antiviral inactive.
COc1ccc(Cl)cc1NC(=O)CCc1c(C)nc2c(c1C)c(=O)n(C)c(=O)n2C was read as Lassa entry inh inactive, Marburg entry inh inactive, HCMV inh inactive, Vaccinia mCherry inactive, VACV Venus inh inactive and FMDV antiviral inactive.
Screening S=C(Nc1ccc(Br)cc1)NC1CCCC1 returned Lassa entry inh inconclusive, Marburg entry inh inactive, HCMV inh -65, Vaccinia mCherry inactive, VACV Venus inh inactive and FMDV antiviral inactive.
`COC(=O)[C@@H]1CCCN1C(=O)c1c(OC)cc(=O)n2c1CCN(Cc1ccc3cccnc3c1)CC2` gave Vaccinia mCherry inactive, VACV Venus inh inactive and FMDV antiviral inactive.
`O=C(NNC(=S)Nc1ccc(F)cc1)C1CC1c1ccc(Cl)cc1` (stereo not drawn) gave Lassa entry inh 0.41µM, Marburg entry inh inactive, HCMV inh inactive, Vaccinia mCherry inactive, VACV Venus inh inactive and FMDV antiviral inactive.
O=C(CCS(=O)(=O)c1cccc2nonc12)Nc1cccc(F)c1 was read as Lassa entry inh inactive, Marburg entry inh inactive, HCMV inh inactive, Vaccinia mCherry inactive, VACV Venus inh inactive and FMDV antiviral inactive.
`Cc1cc(Sc2nnc(N)s2)c2ccccc2n1` gave HCMV inh -108 and FMDV antiviral 14µM.
COc1ccc(S(=O)(=O)Nc2ccc3oc4c(c3c2)CCCC4)cc1 was read as Lassa entry inh inconclusive, Marburg entry inh 10µM, HCMV inh inactive, Vaccinia mCherry inconclusive, VACV Venus inh inactive and FMDV antiviral inactive.
`CC(=O)Oc1ccc(N(C(C)=O)S(=O)(=O)c2cccs2)c2ccccc12` gave Lassa entry inh inactive, Marburg entry inh 11.6µM, HCMV inh inactive, Vaccinia mCherry inactive, VACV Venus inh inactive and FMDV antiviral 15.8µM.
Screening O=C(COc1ccc(F)cc1)N(Cc1ccc(Cl)cc1)C1CCS(=O)(=O)C1 (stereo not drawn) returned HCMV inh inactive, Vaccinia mCherry inactive[7.34 µM], VACV Venus inh inactive[7.34 µM] and FMDV antiviral inactive.
Screening N[C@@H](CCC(=O)N[C@@H](CSN=O)C(=O)NCC(=O)O)C(=O)O returned HCMV inh inactive, Vaccinia mCherry inactive, VACV Venus inh inactive and FMDV antiviral inactive.
`C/C(CC(C)C)=N/Nc1ccc([N+](=O)[O-])cc1[N+](=O)[O-]` gave HCMV inh inactive and FMDV antiviral inactive.
COc1ccc(Nc2cc3c(cn2)ncn3Cc2ccccc2)c(C)c1 was read as HCMV inh inactive.
